About 79,000 compounds went through this panel and 15% of them were active in at least one assay; those are over-represented in the sample as a whole. Rule as the data show it: active = growth inhibition above about 70%; inactive = the rest.
What was measured:
[1] = NCI Yeast Anticancer Drug Screen. Data for the rad50 strain (AID 155);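 also: 0% = growth of vehicle-only cultures of the same strain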; details: S. cerevisiae rad50 strain growth inhibition; at 50.0 µM; stronger effect = higher value
Summary of the method: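 Relative growth inhibition (compound vs vehicle) was measured in yeast with a defined repair-gene alteration.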

[2] = NCI Yeast Anticancer Drug Screen. Data for the mec2-1 strain (AID 157); details: S. cerevisiae mec2-1 strain, at 50.0 µM, stronger effect = higher value
Summary of the method: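 Mutant yeast (mec2-1) grown with compound; growth inhibition relative to vehicle control reported.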

[3] = NCI Yeast Anticancer Drug Screen. Data for the sgs1 mgt1 strain (AID 161);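 also: 0% = growth of cultures given vehicle only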; details: S. cerevisiae sgs1 mgt1 strain, at 50.0 µM, stronger effect = higher value
Summary of the method: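 Growth of a repair-deficient yeast mutant was monitored after compound treatment and expressed as inhibition relative to vehicle-treated cultures.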

[4] = NCI Yeast Anticancer Drug Screen. Data for the cln2 rad14 strain (AID 165);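 also: 0% = growth equal to vehicle treated cultures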; details: S. cerevisiae cln2 rad14 strain, at 50.0 µM, stronger effect = higher value
Summary of the method: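 Readout is yeast growth inhibition versus vehicle-treated controls, using a strain with cln2 and rad14 alterations exposed to compound.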

[5] = NCI Yeast Anticancer Drug Screen. Data for the bub3 strain (AID 167); details: S. cerevisiae bub3 mutant strain, at 50.0 µM, stronger effect = higher value
Summary of the method: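 Screening used yeast with an engineered genetic alteration affecting cell cycle control. Compound-exposed cultures were compared with vehicle cultures, and reduced growth was taken as inhibition.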

[6] = NCI Yeast Anticancer Drug Screen. Data for the mlh1 rad18 strain (AID 175); details: S. cerevisiae mlh1 rad18 strain growth inhibition; at 50.0 µM; stronger effect = higher value
Summary of the method: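 Genetically defined yeast (DNA repair-deficient) exposed to compounds; growth inhibition determined relative to vehicle.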

Measured: growth inhibition

COC(=O)c1ccccc1-c1ccccc1[N+](=O)[O-]
inactive: [1] 3.15% | [2] -1.75% | [3] 2.5% | [4] 2.6% | [5] -7.35% | [6] -3%

Nc1ccc(N)c(Cl)c1
inactive: [1] -19.4% | [2] -15.8% | [3] -19.8% | [4] 14.7% | [5] -7.3% | [6] -2.85%

Oc1ccc2ccccc2c1/C=N\Sc1ccc(Cl)cc1
inactive: [1] 49% | [2] 34.7% | [3] 64.1% | [4] 28.8% | [5] 32.2% | [6] 49%

COc1ccc(Cl)cc1Cl
inactive: [1] 6.8% | [2] -6.45% | [3] -98% | [4] 14.2% | [5] 14.1% | [6] 26.6%

NNC(=O)C1C2C=CC(C2)C1C(=O)NN (stereo unspecified)
inactive: [1] 7.6% | [2] -8.05% | [3] -11.7% | [4] -35% | [5] 4.15% | [6] 4.2%

Cc1cc(=O)n(-c2c(C)cccc2Cl)c(/C=C(\O)c2ccncc2)n1
inactive: [1] 4.25% | [2] -2.65% | [3] 3.8% | [4] 8.3% | [5] 4.15% | [6] 2.85%

COC(=O)C(Cc1c[nH]c2ccccc12)NP(=O)(O)OCC1OC(n2cc(F)c(=O)[nH]c2=O)CC1O (stereo unspecified)
inactive: [1] -31.4% | [2] -17.1% | [3] -38.5% | [4] -9.2% | [5] -24.7% | [6] -16.1%

CN1C/C(=C\c2ccco2)c2nc(N)nc(-c3ccco3)c2C1
inactive: [1] -6.15% | [2] -3.35% | [3] 8.9% | [4] 35.5% | [5] 6.85% | [6] -4.15%

c1ccc(N2CCN(CCCN3CCc4c([nH]c5ccccc45)C3c3cccnc3)CC2)cc1 (stereo unspecified)
inactive: [1] -5.55% | [2] -18.1% | [3] -18.8% | [4] 14.1% | [5] -7.9% | [6] -1.8%

O=C(c1ccccc1)c1cc[n+]([O-])cc1
inactive: [1] -5.6% | [2] -11.8% | [3] -18% | [4] -16.9% | [5] -8.7% | [6] 12.7%

CCOC(=O)Nc1c(O)cccc1N1CCOCC1
inactive: [1] -14.1% | [2] 6.65% | [3] 25.9% | [4] -12.1% | [5] 7.4% | [6] -1.25%

O=C(Cn1c2c(c3ccccc31)CCCC2)N1CCOCC1
inactive: [1] -19.3% | [2] -29.4% | [3] -14.1% | [4] 5.15% | [5] -23.8% | [6] -19.6%

Cc1ccc(-c2nc3ccccc3c(=O)n2/N=C/c2ccc(Cl)cc2Cl)cc1
inactive: [1] 9.05% | [2] 3.85% | [3] 7.65% | [4] 11.1% | [5] 7.35% | [6] 21.4%

O=C(CN1CCCc2ccccc21)c1ccccc1
inactive: [1] 6.75% | [2] 6.7% | [3] 4.55% | [4] 10.3% | [5] 19% | [6] 10.4%

COc1ccc(/C=N/CCl)cc1
inactive: [1] -1.55% | [2] 2% | [3] 7.05% | [4] -49.3% | [5] -22.1% | [6] -1.2%

Cc1[nH]nc2c(=O)n(N)nnc12
inactive: [1] 18.4% | [2] 7.3% | [3] 0.35% | [4] -16.9% | [5] -15.8% | [6] 26.4%

CCC(C)(O)C#CC(C)(O)CC (stereo unspecified)
inactive: [1] -0.1% | [2] -0.95% | [3] 11.8% | [4] -63% | [5] 9.8% | [6] -40.8%

Oc1[nH]c2ccccc2c1N=NC(=S)Nc1cccc(Cl)c1
inactive: [1] -0.35% | [2] 4.4% | [3] 55.5% | [4] 35% | [5] 23.5% | [6] 15.2%

O=C(c1ccccc1)N1OCCC1Nc1ccc(Br)cc1 (stereo unspecified)
inactive: [1] -9.85% | [2] -7.45% | [3] -3.95% | [4] 13.6% | [5] -15% | [6] 3.65%

C=C1C(=O)OC2CC(C)C(C(CC(C)=O)OC(C)=O)=CCC12 (stereo unspecified)
inactive: [1] 0.6% | [2] 5.1% | [3] 3.6% | [4] 6.8% | [5] 6.1% | [6] -53.7%

COc1cc2c(cc1OC)C(=O)C1(C2)[C@H](c2ccccc2)C2C(=O)c3cc(OC)c(OC)cc3C2[C@H]1c1ccccc1 (stereo partly specified)
inactive: [1] -2.5% | [2] 3.25% | [3] 29.9% | [4] 17.6% | [5] 46% | [6] 23.1%

c1ccc(C2c3ccccc3-c3ncnc(N4CCCCC4)c32)cc1 (stereo unspecified)
inactive: [1] 9.4% | [2] -3.15% | [3] 24.8% | [4] 15.1% | [5] -0.45% | [6] 14.7%

Cc1ccc(Cl)cc1NC(=S)N(C)C
inactive: [1] 15.9% | [2] 16.1% | [3] 34.7% | [4] 3.75% | [5] 50.2% | [6] 24.5%

N#CC1CCCCCC1
inactive: [1] 0.8% | [2] -12.4% | [3] 5.7% | [4] 2.6% | [5] 8.15% | [6] 5.85%

Cc1cc(N(CCC#N)CCC#N)ccc1/C=C1N=C(/C=C\c2ccccc2)OC\1=O
inactive: [1] 5.5% | [2] -8.5% | [3] 5.5% | [4] 12.2% | [5] 10.3% | [6] 5.3%

Cn1c(=O)c2n[nH]nc2n(C)c1=O
inactive: [1] 7.25% | [2] -0.5% | [3] -0.35% | [4] -11.7% | [5] -14.8% | [6] 15.8%

CCCn1cc2c(=O)[nH]c(SC)nc2n1
inactive: [1] -4.95% | [2] -20.8% | [3] -1.35% | [4] -13.1% | [5] -12.7% | [6] 10.8%

C=C1CC(OC(=O)c2ccc([N+](=O)[O-])cc2)C1
inactive: [1] 1.5% | [2] -16.6% | [3] -16.5% | [4] -8.65% | [5] 3.7% | [6] -8.5%

Cc1ccc(Cl)cc1NC(=O)CCc1ccccc1
inactive: [1] 3.7% | [2] 22.1% | [3] 23.6% | [4] -1.6% | [5] 4.25% | [6] 21.1%

[O-]/[N+](=C\c1ccccc1)[C@H](COCc1ccccc1)c1ccccc1
inactive: [1] -21.8% | [2] -17.1% | [3] -23.8% | [4] -13.5% | [5] -2.75% | [6] -5.5%

O=C(O)/C(=C\c1ccccc1[N+](=O)[O-])c1ccc(Cl)cc1
inactive: [1] -0.2% | [2] -14.1% | [3] -2.3% | [4] -46.8% | [5] -8.95% | [6] -1.8%

COc1c(NC(=O)Nc2ccc(SC)cc2)cccc1[N+](=O)[O-]
inactive: [1] 2.35% | [2] 15.6% | [3] 23.6% | [4] 5.1% | [5] 41.3% | [6] 9.65%

Cc1ccc(C2=NO[C@@H]3C(=O)N(c4ccc(Cc5ccc(N6C(=O)[C@H]7C(c8ccc(C)cc8)=NO[C@H]7C6=O)cc5)cc4)C(=O)[C@H]23)cc1
inactive: [1] -0.4% | [2] 30.1% | [3] 29.1% | [4] 32.4% | [5] 31.1% | [6] 20.1%

Clc1ccc(C2OCCO2)cc1
inactive: [1] 12.2% | [2] 3.95% | [3] 11.2% | [4] 3.35% | [5] -0.35% | [6] 14.3%

Cc1nc(C(N)=O)c(=O)[nH]c1C
inactive: [1] 2.25% | [2] 2.3% | [3] 8% | [4] -22.9% | [5] 2.65% | [6] 13.7%

Nc1nc(Cc2ccccc2)c(CCCNc2ccccc2)c(=O)[nH]1
inactive: [1] -4.95% | [2] 5.05% | [3] 6.45% | [4] -74.3% | [5] 1.75% | [6] -12.8%

Cc1cccc([B-]23OCC[N+]2(CNC(=O)c2ccccc2O)CCO3)c1 (stereo unspecified)
inactive: [1] -21.6% | [2] -19.8% | [3] -7.5% | [4] -11.6% | [5] -18.4% | [6] -16.8%

CNC(=O)c1ccc(C(=O)NC)cc1
inactive: [1] -19.1% | [2] -26.1% | [3] -42.9% | [4] 3.95% | [5] -41.9% | [6] -1.75%

O=C(COc1cccc(C(=O)O)c1)Nc1ccccc1
inactive: [1] 3.5% | [2] 7.9% | [3] 12.4% | [4] -1.4% | [5] 50.8% | [6] 8%

O=C(Nc1ccc(F)cc1)c1cc2c(cc1Cl)Sc1nccn1S2(=O)=O
inactive: [1] -7% | [2] -4% | [3] -8.8% | [4] 16.9% | [5] 3.55% | [6] 2.7%

CCCCOC(=O)C1CSSCC(NC(C)=O)C(=O)N1 (stereo unspecified)
inactive: [1] -2.05% | [2] -7.35% | [3] 1.5% | [4] -16.5% | [5] -7.2% | [6] -6.95%
